PubChem BioAssay
Calls of active or inactive are those of the source. The rule behind the calls is not given here.

molecular target: Pantothenate synthetase (Mycobacterium tuberculosis (strain ATCC 25618 / H37Rv)) (UniProt P9WIL5); experiment: Recombinant Mtb pantothenate synthetase (PanC) inhibitors, coupled enzyme, confirmatory (AID 375); settings: coupled enzyme assay; at 10 µM, stronger effect = higher value;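 note: 0% = full reaction with vehicle and 100% = no enzyme background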
Sequence (P9WIL5 whole entry, looked up): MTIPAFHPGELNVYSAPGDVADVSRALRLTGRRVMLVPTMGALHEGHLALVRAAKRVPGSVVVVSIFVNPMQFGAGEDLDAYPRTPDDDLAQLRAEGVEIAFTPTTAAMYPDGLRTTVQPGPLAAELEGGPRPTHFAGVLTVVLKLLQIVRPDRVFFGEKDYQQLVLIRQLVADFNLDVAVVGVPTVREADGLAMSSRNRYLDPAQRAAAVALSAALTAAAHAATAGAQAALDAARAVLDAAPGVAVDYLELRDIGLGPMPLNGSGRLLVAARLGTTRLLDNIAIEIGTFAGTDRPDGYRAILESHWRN

Row | SMILES | inhibition
1 | O=C(CCN1CCOCC1)Nc1cccc(Br)c1 | 10% (inactive)
2 | Nn1c(SCC(=O)NC2CCCCC2)nnc1-c1ccc(Cl)cc1 | 2% (inactive)
3 | COCCN(Cc1cc2cc3c(cc2n2nnnc12)OCO3)C(=O)c1ccccc1F | 2% (inactive)
4 | CCN1CCc2c(C#N)c(N3CCCCC3)nc(NCc3ccccc3)c2C1 | 0% (inactive)
5 | COCCSc1ccccc1C(=O)Nc1nncs1 | 0% (inactive)
6 | COc1ccc(CNc2nc3nc(C)c(Cl)c(C)n3n2)cc1OC | 6% (inactive)
7 | CCOC(=O)C1C(=O)N(C(=O)c2ccc(OC)cc2)CC1c1ccccc1 (stereo not given) | 0% (inactive)
8 | COc1ccc(CCNC(=O)c2ccncc2)cc1OC | 4% (inactive)
9 | CCOC(=O)c1nnn(-c2nonc2N)c1CN1CCc2ccccc2C1 | 2% (inactive)
10 | CCOC(=O)C1=C(C)N=C2SC(C)C(=O)N2C1c1cccc(F)c1 (stereo not given) | 0% (inactive)
11 | Cc1nc2ccc(S(=O)(=O)NCC(=O)O)cc2s1 | 4% (inactive)
12 | O=S(=O)(c1ccc2c(c1)OCCO2)N1CCC(n2nnc3cc(F)ccc32)CC1 | 1% (inactive)
13 | CC1CCN(c2c(NCc3ccc(C(=O)N4c5ccccc5CC4C)cc3)c(=O)c2=O)CC1 (stereo not given) | 0% (inactive)
14 | C/C(=N\O)C(C)/[N+]([O-])=C/c1nc(C)c(C)n1O (stereo not given) | 0% (inactive)
15 | CCc1ccc(NC(=O)c2cc(-c3ccco3)on2)cc1 | 4% (inactive)
16 | COc1cc(C2c3c(oc4ccccc4c3=O)C(=O)N2c2ccc(C)cn2)ccc1O (stereo not given) | 0% (inactive)
17 | O=C(O)Cc1ccccc1C(=O)O | 0% (inactive)
18 | Cn1c(=O)c2c(nc(NCCCO)n2Cc2cccc(Br)c2)n(C)c1=O | 3% (inactive)
19 | CCOc1cccc(Oc2ccc(C(F)(F)F)cn2)c1 | 0% (inactive)
20 | Cc1cccc(NC(=O)CSc2nnc(-c3ccccc3C)o2)c1 | 0% (inactive)

Row | SMILES | inhibition
21 | O=c1cc(-c2ccco2)oc2ccc(Cl)cc12 | 1% (inactive)
22 | CCOC(=O)N1CCN(C(=O)COc2cc(=O)n(C)c3ccccc23)CC1 | 0% (inactive)
23 | COc1ccc(-c2nc(N3CCCC3)[nH]c(=O)c2C#N)cc1 | 0% (inactive)
24 | CCOC(=O)Cc1nnc(NC(=O)c2ccccc2OCC)s1 | 0% (inactive)
25 | CC(C)(C)c1cc(NS(=O)(=O)c2ccc3c(c2)OCCO3)on1 | 0% (inactive)
26 | c1ccc(CNc2ncnc3ccccc23)cc1 | 12% (inactive)
27 | O=C(Nc1ccc(F)cc1)N(CCCN1CCOCC1)Cc1cc2cc3c(cc2[nH]c1=O)OCO3 | 6% (inactive)
28 | COCCn1c(SCC(=O)Nc2sc(C)c(C)c2C#N)nnc1C(C)C | 0% (inactive)
29 | CCCOc1ccc(N2C(=O)CC(NCCCN3CCC(C(N)=O)CC3)C2=O)cc1 (stereo not given) | 4% (inactive)
30 | O=C(CCN1C(=O)C2C3C=CC(C3)C2C1=O)N1CCN(c2ccccc2Cl)CC1 (stereo not given) | 3% (inactive)
31 | CCOC(=O)c1cc(C)n(CCCN2CCOCC2)c1C | 0% (inactive)
32 | COCCn1c(=O)[nH]c2cc(C(=O)NCCCN3CCN(c4ccc(F)cc4)CC3)ccc2c1=O | 0% (inactive)
33 | CC1(C)CC(=O)C(C=NCCO)=C(O)C1 | 0% (inactive)
34 | CCC(C)Nc1nc2c(c(=O)n(C)c(=O)n2C)n1Cc1ccc(F)cc1 (stereo not given) | 3% (inactive)
35 | O=C(Nc1cc(C(F)(F)F)ccc1Cl)C1CCN(c2nnc(-n3cccc3)s2)CC1 | 3% (inactive)
36 | CCc1cc2c(=O)c(-c3ccc4c(c3)OCCO4)coc2cc1OC(=O)c1ccco1 | 0% (inactive)
37 | Cc1cc(O)c(C(C)C)cc1N=C1CSC(=O)N1 | 0% (inactive)
38 | CCOc1ccc(S(=O)(=O)n2nc(C)cc2C)c2ccccc12 | 0% (inactive)
39 | O=C(c1ccccc1Br)N1CCN(c2ccccc2)CC1 | 8% (inactive)
40 | Cc1c(NC(=O)c2noc3c2CCc2ccccc2-3)c(=O)n(-c2ccccc2)n1C | 0% (inactive)
